Test results: PubChem BioAssay AID1159580 (chemical genetic matrix, 2015)
The campaign covered roughly 5,500 compounds. About 2,000 (36%) were called active. About 18% were inconclusive and are not listed. Cut-off read from the data, not from the text of the source: active = normalized growth mostly below about 0.91 (no sharp cut-off); inconclusive = no clear call, values can overlap the other calls; inactive = mostly above about 0.92. Some of the results follow.

Experiment: chemical genetic growth profiling, strain panel (AID 1159580);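 note: tested at 20 µM; growth read once vehicle control cultures reached saturation at 30 °C; 1 = growth at the plate median or of vehicle wells; lower values mean less growth of the strain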
Details: growth OD

Measured: normalized growth

CO[C@H]1[C@H](O)[C@H](O[C@H]2CC[C@]3(C)C4CC[C@]5(C)C(C6=CC(=O)OC6)CC[C@]5(O)C4CC[C@@H]3C2)O[C@@H](C)[C@@H]1O (some centres undefined)
inactive: S. cerevisiae deletion strains, locus YJR043C, strain POL32, hits give low values 1.02 | S. cerevisiae deletion strains, locus YJR075W, strain HOC1, hits give low values 1.02 | S. cerevisiae deletion strains, locus YKL009W, strain mrt4, hits give low values 0.996 | S. cerevisiae deletion strains, locus YKL068W, hits give low values 1 | S. cerevisiae deletion strains, locus YKL085W, strain MDH1 (second series), hits give low values 1.01 | S. cerevisiae deletion strains, locus YKL085W, strain MDH1, hits give low values 1.01 | S. cerevisiae deletion strains, locus YKL160W, strain elf1, hits give low values 0.989 | S. cerevisiae deletion strains, locus YKL190W, strain CNB1, hits give low values 1.01 | S. cerevisiae deletion strains, locus YKR001C, strain vps1, hits give low values 0.992 | S. cerevisiae deletion strains, locus YKR026C, strain gcn3, hits give low values 0.995 | S. cerevisiae deletion strains, locus YKR091W, strain srl3, hits give low values 0.995 | S. cerevisiae deletion strains, locus YLL001W, strain dnm1, hits give low values 0.999 | S. cerevisiae deletion strains, locus YLL026W, hits give low values 1 | S. cerevisiae deletion strains, locus YLL041C, strain sdh2, hits give low values 1.01 | S. cerevisiae deletion strains, locus YLR027C, strain aat2, hits give low values 0.999 | S. cerevisiae deletion strains, locus YLR039C, strain RIC1, hits give low values 1.02 | S. cerevisiae deletion strains, locus YLR058C, strain SHM2, hits give low values 1.02 | S. cerevisiae deletion strains, locus YLR102C, strain apc9, hits give low values 1 | S. cerevisiae deletion strains, locus YLR221C, strain rsa3, hits give low values 1.01 | S. cerevisiae deletion strains, locus YLR258W, strain gsy2, hits give low values 1 | S. cerevisiae deletion strains, locus YLR262C, strain YPT6 (second series), hits give low values 1.01 | S. cerevisiae deletion strains, locus YLR262C, strain YPT6, hits give low values 1.01 | S. cerevisiae deletion strains, locus YLR268W, strain sec22, hits give low values 1.02 | S. cerevisiae deletion strains, locus YLR320W, strain mms22, hits give low values 1.01 | S. cerevisiae deletion strains, locus YLR330W, strain CHS5, hits give low values 1.02 | S. cerevisiae deletion strains, locus YLR342W, strain FKS1 (second series), hits give low values 1.06 | S. cerevisiae deletion strains, locus YLR342W, strain FKS1, hits give low values 1 | S. cerevisiae deletion strains, locus YLR357W, strain rsc2, hits give low values 0.992 | S. cerevisiae deletion strains, locus YLR370C, strain arc18, hits give low values 1 | S. cerevisiae deletion strains, locus YLR371W, strain rom2, hits give low values 1.02 | S. cerevisiae deletion strains, locus YLR384C, strain iki3, hits give low values 0.991 | S. cerevisiae deletion strains, locus YLR418C, strain cdc73, hits give low values 1.03 | S. cerevisiae deletion strains, locus YML016C, strain PPZ1, hits give low values 1.01 | S. cerevisiae deletion strains, locus YML032C, strain rad52, hits give low values 1 | S. cerevisiae deletion strains, locus YML120C, strain ndi1, hits give low values 1.03 | S. cerevisiae deletion strains, locus YML124C, strain tub3, hits give low values 1.01 | S. cerevisiae deletion strains, locus YMR058W, strain fet3, hits give low values 1.02 | S. cerevisiae deletion strains, locus YMR078C, strain ctf18, hits give low values 1.01 | S. cerevisiae deletion strains, locus YMR125W, strain sto1, hits give low values 0.981 | S. cerevisiae deletion strains, locus YMR129W, hits give low values 1.01 | S. cerevisiae deletion strains, locus YMR205C, strain PFK2, hits give low values 1 | S. cerevisiae deletion strains, locus YMR223W, strain ubp8, hits give low values 0.994 | S. cerevisiae deletion strains, locus YMR231W, strain pep5, hits give low values 1 | S. cerevisiae deletion strains, locus YMR263W, strain SAP30, hits give low values 1.01 | S. cerevisiae deletion strains, locus YMR307W, strain GAS1, hits give low values 1.06 | S. cerevisiae deletion strains, locus YNL067W, strain RPL9B, hits give low values 1.02 | S. cerevisiae deletion strains, locus YNL071W, strain lat1, hits give low values 0.996 | S. cerevisiae deletion strains, locus YNL128W, strain TEP1, hits give low values 1.04 | S. cerevisiae deletion strains, locus YNL153C, strain GIM3, hits give low values 1.02 | S. cerevisiae deletion strains, locus YNL209W, strain ssb2, hits give low values 0.985 | S. cerevisiae deletion strains, locus YNL233W, strain BNI4, hits give low values 1.02 | S. cerevisiae deletion strains, locus YNL248C, strain rpa49, hits give low values 0.991 | S. cerevisiae deletion strains, locus YNL250W, strain rad50, hits give low values 1 | S. cerevisiae deletion strains, locus YNL271C, strain bni1, hits give low values 1.01 | S. cerevisiae deletion strains, locus YNL298W, strain CLA4, hits give low values 0.999 | S. cerevisiae deletion strains, locus YNL307C, strain MCK1, hits give low values 1.02 | S. cerevisiae deletion strains, locus YNL322C, strain KRE1 (second series), hits give low values 0.989 | S. cerevisiae deletion strains, locus YNL322C, strain KRE1, hits give low values 1.01 | S. cerevisiae deletion strains, locus YNR049C, strain mso1, hits give low values 1 | S. cerevisiae deletion strains, locus YNR052C, strain pop2, hits give low values 1 | S. cerevisiae deletion strains, locus YOL006C, strain TOP1, hits give low values 1.06 | S. cerevisiae deletion strains, locus YOL012C, strain htz1 1.19 | S. cerevisiae deletion strains, locus YOL147C, strain pex11, hits give low values 1.01 | S. cerevisiae deletion strains, locus YOR001W, strain rrp6, hits give low values 1.02 | S. cerevisiae deletion strains, locus YOR061W, strain CKA2, hits give low values 1.01 | S. cerevisiae deletion strains, locus YOR069W, strain VPS5, hits give low values 1.01 | S. cerevisiae deletion strains, locus YOR070C, strain gyp1, hits give low values 1.01 | S. cerevisiae deletion strains, locus YOR080W, strain dia2, hits give low values 1 | S. cerevisiae deletion strains, locus YOR083W, strain WHI5, hits give low values 0.955 | S. cerevisiae deletion strains, locus YOR106W, strain vam3, hits give low values 0.984 | S. cerevisiae deletion strains, locus YOR136W, strain idh2, hits give low values 1.01 | S. cerevisiae deletion strains, locus YOR144C, strain elg1, hits give low values 1.01 | S. cerevisiae deletion strains, locus YOR184W, strain ser1, hits give low values 1.01 | S. cerevisiae deletion strains, locus YOR265W, strain rbl2, hits give low values 1.01 | S. cerevisiae deletion strains, locus YOR270C, strain vph1, hits give low values 0.97 | S. cerevisiae deletion strains, locus YOR290C, strain snf2, hits give low values 1.01 | S. cerevisiae deletion strains, locus YOR316C, strain cot1, hits give low values 1 | S. cerevisiae deletion strains, locus YPL051W, strain arl3, hits give low values 0.994 | S. cerevisiae deletion strains, locus YPL055C, strain LGE1, hits give low values 1 | S. cerevisiae deletion strains, locus YPL078C, strain atp4, hits give low values 0.989 | S. cerevisiae deletion strains, locus YPL106C, strain sse1, hits give low values 0.959 | S. cerevisiae deletion strains, locus YPL240C, strain hsp82, hits give low values 0.998 | S. cerevisiae deletion strains, locus YPL241C, strain CIN2, hits give low values 1.01 | S. cerevisiae deletion strains, locus YPR119W, strain clb2, hits give low values 0.996 | S. cerevisiae deletion strains, locus YPR141C, strain kar3, hits give low values 1 | S. cerevisiae deletion strains, locus YPR163C, strain tif3, hits give low values 1.01 | S. cerevisiae deletion strains, locus YPR167C, strain met16, hits give low values 0.998 | S. cerevisiae deletion strains, strain wtn01, hits give low values 1 | S. cerevisiae strains, strain wild type, hits give low values 1.02
